Source: PubChem BioAssay (EPA / NIEHS)
Values joined by “and” are separate entries in the source; they are usually repeats but may differ in a detail not shown here. Identical values can stand only once. Active and inactive are the calls of the source. Rule for the calls: active = hit-call score of the fitted dose curve at least 0.9, where 1 is the maximum; inactive = score below 0.9.

These compounds were tested on Cytochrome P450 (CYP1A1), CYP1A1 (gene 1543) (assay: LTEA_HepaRG_CYP1A1: Life Technologies and Expression Analysis (LTEA) Assay for Cytochrome P450 (CYP1A1) using HepaRG (AID 2283454)). Conditions: mRNA level, 48 h; actives raise or lower the signal.
In short: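 HepaRG, 48 h post-plating switched to serum-free induction medium; 8-pt conc-response (top 100 uM, half-log, 0.5% DMSO), duplicates, 48 h. Lysis in RLT, TaqMan qRT-PCR for CYP1A1; gain or loss vs DMSO.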

Row | Structure (SMILES) | AC50 | outcome
1 | CCOC(=O)CC(SP(=S)(OC)OC)C(=O)OCC (centres undefined) | 22.8 µM (active) | 
2 | CS/C(C)=N/OC(=O)N(C)SN(C)C(=O)O/N=C(\C)SC |  | inactive
3 | OC(c1ccc(Cl)cc1)(c1cncnc1)c1ccccc1Cl (centres undefined) | 13 µM (active) | 
4 | C=CCC1=C(C)C(OC(=O)C2C(C=C(C)C)C2(C)C)CC1=O (centres undefined) | 50 µM (active) and 31.8 µM (active) and 35.1 µM (active) | 
5 | CC(C)Oc1cc(-n2nc(C(C)(C)C)oc2=O)c(Cl)cc1Cl | 13.2 µM (active) | 
6 | Oc1ccccc1-c1ccccc1 |  | inactive
7 | CO/C=C(/C(=O)OC)c1ccccc1Oc1cc(Oc2ccccc2C#N)ncn1 | 27 µM (active) and 25.2 µM (active) and 19 µM (active) | 
8 | N#CC(CCc1ccc(Cl)cc1)(Cn1cncn1)c1ccccc1 (centres undefined) | 9.8 µM (active) | 
9 | COc1nc(NC(C)C)nc(NC(C)C)n1 | 36 µM (active) | 
10 | CNC(=S)S | 50 µM (active) | 
11 | C=CCC1=C(C)[C@@H](OC(=O)[C@@H]2[C@@H](C=C(C)C)C2(C)C)CC1=O | 63 µM (active) | 
12 | CCNc1nc(Cl)nc(NCC)n1 | 21.4 µM (active) | 
13 | CON(C)C(=O)Nc1ccc(Cl)c(Cl)c1 | 72.7 µM (active) | 
14 | CCOc1cc(Oc2ccc(C(F)(F)F)cc2Cl)ccc1[N+](=O)[O-] | 9.84 µM (active) | 
15 | CC1=C(C(=O)Nc2ccccc2)SCCO1 | 89.9 µM (active) | 
16 | CC1COC(Cn2cncn2)(c2ccc(Oc3ccc(Cl)cc3)cc2Cl)O1 (centres undefined) | 12.2 µM (active) | 
17 | CCON=C(CC)C1=C(O)CC(c2c(C)cc(C)cc2C)CC1=O (centres undefined) |  | inactive
18 | Cc1cc(Cl)ccc1OCC(=O)O | 50 µM (active) | 
19 | CCCCNC(=O)n1c(NC(=O)OC)nc2ccccc21 | 26.1 µM (active) | 
20 | CCCC1COC(Cn2cncn2)(c2ccc(Cl)cc2Cl)O1 (centres undefined) | 40 µM (active) | 
21 | CCNc1nc(Cl)nc(NC(C)C)n1 | 40.5 µM (active) | 
22 | CCOC(=O)C(Cl)Cc1cc(-n2nc(C)n(C(F)F)c2=O)c(F)cc1Cl (centres undefined) | 61.9 µM (active) | 
23 | C=CC1(C)OC(=O)N(c2cc(Cl)cc(Cl)c2)C1=O (centres undefined) | 24.6 µM (active) | 
24 | Cc1c(F)c(F)c(COC(=O)C2C(/C=C(\Cl)C(F)(F)F)C2(C)C)c(F)c1F (centres undefined) | 50 µM (active) | 
25 | COP(=S)(OC)Oc1nc(Cl)c(Cl)cc1Cl | 80.5 µM (active) | 

These compounds were tested on CFLAR gene, CFLAR (gene 8837) (assay: LTEA_HepaRG_CFLAR: Life Technologies and Expression Analysis (LTEA) Assay for CFLAR gene using HepaRG (AID 2283455)). Conditions: mRNA level, 48 h; actives raise or lower the signal.
In short: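 Differentiated HepaRG cells in serum-free induction medium were exposed 48 h in duplicate to eight half-log concentrations up to 100 uM in 0.5% DMSO; mRNA measured by TaqMan qRT-PCR, normalized to ACTB, GAPDH, POLR2A; bidirectional fitting versus DMSO.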

Row | Structure (SMILES) | outcome | AC50
26 | C=CCC1=C(C)C(OC(=O)C2C(C=C(C)C)C2(C)C)CC1=O (centres undefined) | inactive | 
27 | CC1COC(Cn2cncn2)(c2ccc(Oc3ccc(Cl)cc3)cc2Cl)O1 (centres undefined) | inactive | 
28 | CCCC1COC(Cn2cncn2)(c2ccc(Cl)cc2Cl)O1 (centres undefined) |  | 77.7 µM (active)
29 | C=CC1(C)OC(=O)N(c2cc(Cl)cc(Cl)c2)C1=O (centres undefined) | inactive | 
